Screening results: PubChem, National Center for Advancing Translational Sciences (NCATS)
A selection: hits, their analogues and other compounds. The true share with any hit is near 7.1%.
SW480 rereplic: DNA re-replication induction in SW480 cells; SW480 DNA re-replication, Hoechst DNA content imaging, 48 h; 340,000 tested, 1.8% active; Potency, µM (highest dose often 46.1 µM), hits mostly activators; further: nearly all actives have a fitted effect of over 55% in size
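Compounds, transferred as 23 nL by pin tool, were incubated with cells for 48 hr; DNA content per nucleus was then quantified by Hoechst staining and fluorescence plate imaging.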
PINK1 expr mod: changes PINK1 expression; PINK1 immunofluorescence, high-content cytometry, 24 h; Potency, µM (series often up to 76.6 µM), most hits filed as activators; 410,000 tested, 0.2% active; active means well fitted activation curve with a large enough effect; inconclusive means small, poorly fitted or top-dose-only effect; cell line not stated here; further: nearly all actives have a fitted effect of over 65% in size
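A stable cell line was treated with compounds at 5 concentrations for 24 hours, with CCCP as control. PINK1 levels and mitochondrial localization were measured by immunofluorescence with mitochondrial, cell and nuclear markers after fixation, read by laser-scanning cytometry.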
MCF10A rerep: DNA re-replication induction in MCF 10a cells; 350,000 tested, 2.9% active; AID 624296; MCF 10A DNA re-replication, Hoechst nuclear intensity, 48 h; Potency, µM (top dose mostly 46.1 µM), actives largely listed as activators; further: nearly all actives have a fitted effect of over 50% in size
S2 tox: reduces viability in counter-screen for ATXN expression inhibitors | Potency, µM (titrated, usually from 56.7 µM), usual class: cytotoxic | 400,000 tested, 0.49% active | S2 cells (HEK-293 line with an ATXN2-luciferase reporter) viability, CellTiter-Fluor protease fluorescence, 24 h; further: nearly all actives have a fitted effect of over 40% in size
ATXN2 expr inh: ATXN2 expression inhibition; HEK-293 ATXN2-luciferase reporter, luminescence, 24 h; Potency, µM (doses to about 57 µM), most hits filed as inhibitors; AID 1745845; 360,000 tested, 0.72% active; further: nearly all actives have a fitted effect of over 55% in size
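ATXN2-luciferase reporter cells (luciferase flanked by upstream and downstream ATXN2 gene portions) were treated 24 h at 37 °C with compounds at up to 57 uM. SteadyGlo luminescence gave expression; GF-AFC fluorescence gave viability.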
IL-1B inflam inh: blocks inflammasome-driven IL-1 beta release | activity change, % at 57.5 µM | THP-1 LPS/ATP IL-1B secretion, AlphaLISA, 16 h; hits give low values | 360,000 tested, 4.7% active; in the data active means activity change below about -50%; inconclusive means mostly about -30% to -49%
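Secreted IL-1B measured by AlphaLISA bead assay after 16 h compound exposure of THP-1 cells; compounds (final up to 57.5 uM) added 1 h before LPS (250 ng/mL) and ATP (1.25 mM) stimulation; lower signal means less secretion.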
A number is an active result; – = inactive; ? = inconclusive; · = no result shown; [ ] = remark or other dose. Unless noted, the call rests on the fitted dose curve; in most records, active means well fitted curve in the direction sought with a large enough effect; inconclusive means small, poorly fitted or top-dose-only effect, or another doubt; inactive means no such curve, though single readings can be large; an effect the other way counts as inactive or inconclusive.

SMILES | SW480 rereplic | PINK1 expr mod | MCF10A rerep | S2 tox | ATXN2 expr inh | IL-1B inflam inh
COc1cccc(/C=N/NC(=O)C(=O)N/N=C/c2cccc(OC)c2O)c1O | 6.51µM | – | – | – | – | –
Cc1ccccc1CN1C(=O)c2ccccc2Sc2ccc(C(=O)NC3CCCCC3)cc21 | · | – | · | · | · | ·
Cc1cn(CC(=O)NCCN2CCOCC2)c(=O)[nH]c1=O | – | – | ? | – | – | –
Cc1ccc(C)c(Nc2cc(C(=O)NCc3cccnc3)c3ccccc3n2)c1 | – | – | – | ? | – | -73
C[C@@H]1CN([C@@H](C)CO)C(=O)c2cc(/C=C/c3ccccc3)cnc2O[C@@H]1CN(C)S(=O)(=O)c1ccc(F)cc1 | · | – | · | – | – | –
COc1ccc(CNC(=O)CCc2c(C)nn(-c3ccc(N4CCCCC4)nn3)c2C)c(OC)c1 | · | – | · | · | · | ·
CC(C)(C)c1cnnn1-c1ccc(/C=N/Nc2ccc([N+](=O)[O-])cc2)cc1 | 18µM | – | ? | – | – | –
CC(C(=O)Nc1ccc([N+](=O)[O-])cc1)N1CCN(C/C=C/c2ccccc2)CC1 (stereo unspecified) | – | – | ? | – | – | -77
Oc1ccc(Br)cc1C=Nc1ccc(Cl)cc1 | – | – | – | – | – | –
Cn1nc(-c2ccc(C(=O)Nc3cccc(Cl)c3)cc2)c2ccccc2c1=O | – | ? | ? | 40µM | 16µM | –
Cc1ccc(C(=O)NNC(=O)c2cccc(Br)c2)cc1 | –[1.84 µM] | – | – | – | – | –
COC(=O)[C@@H]1CCCN1C(=O)c1cc(NC(=O)c2ccccc2)cc2ncn(C3CCCC3)c12 | · | – | · | – | · | ·
CC(C)c1ccc(Nc2c(-c3ccccn3)nc3ccccn23)cc1 | · | – | · | ? | ? | ·
Cc1ccc(CN2CCN(C3CCN(S(=O)(=O)N(C)C)CC3)C(=O)C2=O)cc1 | · | – | · | – | – | ·
COc1ccc(/C=C2/CCc3ccccc3C2=O)cc1CN1CCOCC1 | – | – | ? | – | – | –
CCCCC(=O)Nc1ccccc1C(=O)OCC(=O)c1ccc2c(c1)OCCO2 | – | – | – | – | – | –
Cc1ccc2nc(C(=O)N3CCc4c([nH]c5ccccc45)C3c3ccccn3)cn2c1 (stereo unspecified) | – | – | – | – | – | -59
Cc1cc(C(=O)N/N=C/c2cc(Br)cc([N+](=O)[O-])c2O)c2ccccc2n1 | · | – | – | – | ? | –
O=Cc1cn(-c2ccccc2)nc1-c1ccccc1 | – | – | – | – | · | –
CCO[C@H]1OC(C(=O)N2CCCCCCC2)=C[C@@H](C2CCCCC2)[C@@H]1CCCO | –[9.22 µM] | – | – | ? | – | –
Cc1ccc(-n2ncc(C(=O)NCCc3ccsc3)c2C2CCN(C(=O)OC(C)(C)C)CC2)c(C)c1 | · | – | · | ? | ? | ·
Cc1ccc(C)c(N2CCN(C(=S)Nc3ccc4nc(N5CCOCC5)cc(C)c4c3)CC2)c1 | ? | – | 16µM | – | –[11.3 µM] | –
O=C(Nc1cccc(Br)c1)c1ccc(CN2CCc3ccccc3C2)cc1 | 18µM | – | 26µM | – | – | –
O=C(CN1C(=O)CCC1=O)Nc1nc(-c2ccc3ccccc3c2)cs1 | – | – | 1.46µM | · | – | –
CC1(C)Cc2nc3sc4c(=O)n(CC(=O)NCc5ccccc5)cnc4c3cc2CO1 | ? | ? | 6.5µM | ? | – | –
SMILES | SW480 rereplic | PINK1 expr mod | MCF10A rerep | S2 tox | ATXN2 expr inh | IL-1B inflam inh
CCC/C=C/c1ccc(CN2C(CC(C)C)C(=O)N(Cc3cn(Cc4ccco4)nn3)CCS2(=O)=O)cc1 (stereo unspecified) | · | – | · | ? | ? | -62.4
COc1cc(-c2cc3nc(NCCc4ccncc4)ccn3n2)cc(OC)c1OC | · | – | · | – | – | -58
Cc1ccc(S(=O)(=O)N2CCC(C(=O)OCC(=O)Nc3cc(S(C)(=O)=O)ccc3Cl)CC2)cc1C | – | – | – | – | – | –
O=C(O)Cc1sc(Nc2cccc3ccccc23)nc1-c1ccc(Cl)cc1 | – | – | 7.31µM | – | – | –
CC(C)(C)OC(=O)N(Cc1ccccc1)Cc1ccccc1OCc1cccc(NC(=O)C2CC2)c1 | ? | – | 14.6µM | – | – | –
COc1cccc(C(=O)N2CCCCC2CCN2CCCCC2)c1 (stereo unspecified) | · | – | · | · | · | ·
CCOC(=O)N1CCc2c(sc3c2C(=O)NC(c2ccccc2)N3)C1 (stereo unspecified) | 9.2µM | – | ? | – | – | –
C=CCn1c2ccccc2c2nnc(SCCCn3c(=O)[nH]c4ccccc43)nc21 | –[9.22 µM] | – | 21µM | · | ? | -79
N#Cc1nc(COc2ccccc2)oc1N1CCC(Cc2ccccc2)CC1 | – | – | – | – | – | -55
Cc1ccc(-n2nc(CO)c(C(=O)NCCc3ccccc3)n2)cc1C | · | – | · | · | · | ·
COCCSc1nnc(NC(=O)Cc2ccc(OC)c(OC)c2)s1 | 23µM | – | – | – | –[11.3 µM] | –
Cc1cc(O)c(C2=Nc3ccccc3SC(c3ccc(Cl)cc3)C2)c(=O)o1 (stereo unspecified) | · | – | 5.2µM | – | – | –
COc1cc(/C=C/C(=O)Nc2cccc(S(=O)(=O)N3CCOCC3)c2)ccc1OCC#N | – | – | – | – | – | -54
Cc1c(NC(=O)c2cc(-c3cccc(O)c3)on2)c(=O)n(-c2ccccc2)n1C | · | – | · | – | – | ·
O=c1nc(Oc2ccccc2)nc2ncccn12 | · | – | · | – | · | –
Cc1nn(-c2ccc(F)cc2)c(Cl)c1/C=C/C(=O)OCC(=O)Nc1ccc(F)cc1F | – | – | 15µM | ? | – | –
O=C1c2cccc3c(N4CCCCC4)ccc(c23)C(=O)N1c1cccc(O)c1 | ? | – | 11.6µM | · | – | -67.7
Brc1cccc(C=Nc2cccc3ncccc23)c1 | – | – | – | – | · | –
CN(C)CCCN(C(=O)c1cc(-c2cccs2)nc2ccccc12)c1nc2ccc(F)cc2s1 | ? | – | ? | ? | ? | -59
CCOC(=O)C1CCN(c2nc3c(S(=O)(=O)c4ccccc4)nnn3c3ccc(Cl)cc23)CC1 | · | – | · | – | – | ·
N#C/C(=C(\O)c1cc(Cl)sc1Cl)c1nc2ccccc2[nH]1 | ? | ? | 20.6µM | – | – | –
CCN1CCc2c(sc(NC(=O)c3cc4ccccc4cc3OC)c2C(N)=O)C1 | 11.6µM | – | 18.4µM | – | – | -99.6
CC(=O)C(Cc1ccccc1)NC(=O)CCl (stereo unspecified) | – | – | – | – | – | –
COc1ccc(CNC(=O)CCS(=O)(=O)c2cc(Br)cc3c2N(C(=O)C2CC2)CC3)cc1 | · | – | · | – | – | ·
Cc1ccc(-n2c(=O)c3oc4ccccc4c3n(CC(=O)Nc3ccc(F)c(Cl)c3)c2=O)cc1C | · | – | · | · | · | ·
